Screening results from PubChem BioAssay.
An excerpt weighted towards active compounds, which were near 1.3% of everything screened.
B2AR ag = agonists of human beta-2 adrenergic receptor inducing internalization; AID 504454; P07550; response, % (no concentration beside the values); Am2.2-beta2AR cells, FAP receptor internalization, flow cytometry; 0.43% of 340,000 active;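 active means response above a set limit, near 3 SD of response in nonfluorescent compounds, cut at about 42% in these data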
A1 inh = inhibitors of the anti-apoptotic protein A1, read as caspase activation; MEF A1-2A-BIM cells, Caspase-Glo 3/7 luminescence, 3 h; percent of clofoctol response, vehicle zero; caspase activation, % (no concentration beside the values); 0.066% of 330,000 active; AID 2462;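 active means over half of replicate activation scores above 10%, or exactly half above 10 with the replicate mean above 10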
GRK2 inh = inhibitors of human GRK2 displacing RNA aptamer. AID 488847. inhibition of aptamer binding, % at 10 µM. 0.59% of 330,000 active. P25098. bead flow cytometry, FAM-aptamer displacement from GRK2;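 active means inhibition of aptamer binding above 40%, roughly 3 SD of noise, on plates passing a quality check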;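 further: median bead fluorescence of bound FAM aptamer so fluorescent compounds give negative values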
NTR1 ag = activates human neurotensin receptor 1. NTR1-U2OS beta-arrestin-GFP spot imaging, agonist mode. activation, % at 20 µM. 0.17% of 330,000 active. AID 493036;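 active means activation at or above 40% of the spot to cytoplasm intensity ratio, with at least 20 cells analyzed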;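 further: 0% = DMSO without peptide and 100% = 100 nM NTR1 peptide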
Target sequence (P30989 whole entry, looked up): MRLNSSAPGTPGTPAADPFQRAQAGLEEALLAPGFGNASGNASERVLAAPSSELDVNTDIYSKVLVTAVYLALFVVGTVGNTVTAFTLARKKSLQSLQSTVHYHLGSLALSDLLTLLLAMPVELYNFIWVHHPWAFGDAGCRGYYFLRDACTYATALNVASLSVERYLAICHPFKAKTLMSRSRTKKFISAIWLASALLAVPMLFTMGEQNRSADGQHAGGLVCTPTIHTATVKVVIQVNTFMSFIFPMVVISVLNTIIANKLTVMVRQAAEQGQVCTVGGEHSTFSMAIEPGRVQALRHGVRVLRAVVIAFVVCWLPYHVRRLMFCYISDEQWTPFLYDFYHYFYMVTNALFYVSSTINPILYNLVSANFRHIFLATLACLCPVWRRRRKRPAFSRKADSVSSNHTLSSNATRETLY
VLA-4 inh = inhibition in a human VLA-4 binding assay; 0.2% of 330,000 active; VLA-4 expressing cells, ligand binding flow cytometry; inhibition, % (about 7 µM as worked out from the volumes in the protocol); in the data active means inhibition above about 50%
GRK2 inh confirm = confirmation of human GRK2 inhibitors displacing RNA aptamer; shares compounds with GRK2 inh; bead-bound GRK2, FAM-aptamer displacement, flow cytometry; 4% of 2,000 active; AID 504451; aptamer displacement, % at 10 µM;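 active means aptamer displacement above 40%, near three times the noise of non-fluorescent compounds, on plates passing quality checks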;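 further: negative values mostly reflect intrinsic compound fluorescence rather than true enhancement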
Aptamer quench = fluorescent aptamer quenching in GRK2 counter-screen dose response; 110 tested, under 10 active; AID 504521; shares compounds with GRK2 inh; fluorescence change (kMESF span), kMESF (test concentration not listed); Fluorescent RNA aptamer beads, flow cytometry; active compounds read high;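 active means compounds whose bead fluorescence drops by more than 37 kMESF across the dose range, marking them as dye quenchers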
FAM quench CP1 = counter-screen for GRK2 aptamer inhibitors: fluorescent aptamer quenchers | 2,000 tested, under 10 active | Carboxyfluorescein RNA aptamer on beads, flow cytometry quenching; active compounds read low | shares compounds with GRK2 inh | fluorescence response (% of DMSO), % at 10 µM;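 active means compounds that quench the bead-bound fluorescent RNA probe, cutting fluorescence to under half of the solvent control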;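 further: counterscreen run without GRK2 so only probe quenching by compound is measured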
GRK2 CP2 = confirmation of human GRK2 inhibitors binding RNA aptamer site | inhibition of aptamer binding, % at 10 µM | 360 tested, under 10 active | shares compounds with GRK2 inh | bead-bound GRK2, FAM-aptamer displacement, flow cytometry;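 active means inhibition of aptamer binding above 40%, about triple the noise seen with nonglowing compounds, on plates passing quality control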;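 further: negative values mostly come from compounds that fluoresce themselves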
FAM quench CP2 = aptamer fluorescence quenching in GRK2 counter-screen. shares compounds with GRK2 inh. carboxyfluorescein RNA aptamer beads, flow cytometry quenching; active compounds read low. fluorescence response vs DMSO, % at 10 µM. 360 tested, under 10 active. AID 588494;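 active means response vs DMSO under 50%, meaning signal dropped by over half, treated as fluorescence quencher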;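 further: labelled aptamer on streptavidin beads without GRK2 as a quench counter-screen; 100% = bead fluorescence of DMSO wells and lower means quenching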
NTR1 ag conf = confirmation of agonists of human NTR1; AID 504550; NTR1-U2OS beta-arrestin-GFP translocation imaging; shares compounds with NTR1 ag; activation, % at 20 µM; 38% of 480 active;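 active means mean activation at 20 µM of at least 40%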;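 further: 0% = DMSO without peptide and 100% = 100 nM NTR1 peptide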
Active calls of the source: *; / = not tested or not shown.

SMILES	B2AR ag	A1 inh	GRK2 inh	NTR1 ag	VLA-4 inh	GRK2 inh confirm	FAM quench CP1	others
Cc1cc(=O)oc2cc(OCC(=O)N3C[C@H]4C[C@@H](C3)c3cccc(=O)n3C4)c(Cl)cc12	5.6	-0.1	3.0	2.9	3.5	/	/
Cc1c2cnn(CC(=O)N3CCC4(CC3)OCCO4)c(=O)c2c(C)n1Cc1ccc(F)cc1	-0.7	-0.2	2.0	-0.2	2.3	/	/
CC(C)CCNC(=O)c1c(N)n(CC2CCCO2)c2nc3ccccc3nc12 (stereo not given)	5.5	0.2	0.0	42.7*	-2.9	/	/	NTR1 ag conf=30.4
Cc1cc(=O)oc2cc(OCC(=O)N3CCN(C(C)c4ccccc4)CC3)c(Cl)cc12 (stereo not given)	3.3	-0.3	0.0	2.0	-1.3	-23.5	96.1
CC(C(N)=O)N1CC(c2ccc(Cl)cc2)CC1=O (stereo not given)	3.6	1.5	50.0*	0.0	12.2	0.9	97.7
O=C1NC(=O)N(c2ccccc2F)C(=O)/C1=C/c1cn(CC(=O)N2CCOCC2)c2ccccc12	/	-0.2	0.0	41.7*	8.6	/	/	NTR1 ag conf=32.0
Cc1nn(-c2ccccc2)c2c1C(c1ccc3c(c1)OCO3)SCC(=O)N2 (stereo not given)	-4.4	-0.3	26.0	-0.1	25.5	2.5	104.1
CCOC(=O)c1cc2c(cn1)[C@H](CCO)NC2	-5.8	/	/	/	/	/	/
O=c1[nH]c(=S)n(-c2ccccc2)c(O)c1C=NCCN1CCNCC1	-6.3	0.0	89.0*	-1.0	-17.3	-1.2	98.8
CCC(C)NC(=O)c1c(N)n(CC2CCCO2)c2nc3ccccc3nc12 (stereo not given)	1.8	-1.0	5.0	13.9	0.5	/	/
O=c1[nH]c(=S)n(-c2cccc(Cl)c2)c(O)c1C=NCCN1CCNCC1	-3.9	0.4	0.0	0.7	11.0	/	/
Cc1ccsc1C(=O)C1CCCN(Cc2cnc(N(C)C)s2)C1 (stereo not given)	/	0.0	1.0	0.9	-4.5	/	/
CCc1nc2ccc(N3CCN(C)CC3)cc2nc1CC	-5.7	-0.3	100.0*	0.3	19.1	-2.8	99.1
CC1(C)OC(c2ccccc2)=C/C(=C/C=C2C(=O)NC(=S)NC2=O)O1	/	-0.8	48.0*	1.3	-85.3	22.5	106.8
Cn1cccc1/C=C1/C(=O)NC(=O)N(Cc2ccc(F)cc2)C1=O	18.8	1.2	0.0	-0.9	39.0	/	/
C[C@]12CCC3C(CC[C@H]4C[C@H](O)CC[C@]34C)C1CC(=O)[C@@H]2O (stereo not given in full)	16.6	-0.8	100.0*	1.4	9.2	-4.3	98.2
CC1(C)CC[C@]2(C)CC[C@]3(C)C4C[C@@H]5OO[C@@]6(O5)C(CCCC6(C)C)[C@]4(C)CC[C@@]3(C)C2C1 (stereo not given in full)	11.2	0.4	2.0	2.3	7.0	/	/
O=C1NC(=O)C(=Cc2ccc(SC3CCCCC3)o2)C(=O)N1	6.5	-0.5	4.0	50.2*	-10.8	/	/	NTR1 ag conf=67.6*
[N-]=[N+]=NC1C[C@H](n2ccc(=O)[nH]c2=O)O[C@@H]1CO (stereo not given in full)	-7.4	1.1	4.0	0.4	-0.7	/	/
O=C(COc1ccc(Br)cc1)N1CCN(Cc2ccc3c(c2)OCO3)CC1	-5.5	0.6	2.0	0.2	-14.6	/	/
CC[C@]12CC[C@H](O)CC1=CCC1C2CC[C@]2(C)C(=O)CCC12 (stereo not given in full)	/	-0.5	42.0*	-1.5	11.5	/	/	GRK2 CP2=11.5;FAM quench CP2=101.0
COc1ccc(OC)c(N=Cc2c(O)n(Cc3ccccc3)c(=S)[nH]c2=O)c1	10.2	0.1	0.0	58.6*	-9.3	/	/	NTR1 ag conf=64.9*
CCOc1cc(C(=O)N2CCC3(CC2)OCCO3)cc(OCC)c1OCC	2.2	-0.2	62.0*	-1.3	1.7	-1.5	104.8
CCCCn1c(NS(=O)(=O)c2ccccc2)c(C(=O)OCC)c2nc3ccccc3nc21	13.4	0.5	0.0	/	11.4	/	/
COc1ccc(C(=O)C23CN4CN(CN(C4)C2)C3)cc1	1.9	-0.1	43.0*	-0.4	7.1	-8.7	99.8
SMILES	B2AR ag	A1 inh	GRK2 inh	NTR1 ag	VLA-4 inh	GRK2 inh confirm	FAM quench CP1	others
COc1cc(C2SCC(=O)Nc3c2c(C)nn3-c2ccccc2)cc(OC)c1OC (stereo not given)	-15.3	0.4	2.0	1.6	-6.2	/	/
CC(C)c1ccc(N2C(=O)NC(=O)/C(=C/C=C/c3ccco3)C2=O)cc1	14.8	0.6	8.0	/	-5.0	/	/
Cc1ccsc1C(=O)C1CCCN(Cc2cnc(N3CCOCC3)s2)C1 (stereo not given)	0.7	1.3	0.0	0.5	12.8	-0.1	102.4
CCOc1ccc(N=Cc2c(O)n(CCc3ccc(OC)c(OC)c3)c(=O)[nH]c2=O)cc1	-1.5	0.8	100.0*	0.3	-7.9	-4.8	97.0
O=C1NC(=O)N(c2ccccc2)C(=O)/C1=C\C=C\c1ccccc1	35.1	1.8	1.0	73.9*	15.8	/	/	NTR1 ag conf=49.1*
Cn1ncnc2c(=O)n(C)c(=O)nc1-2	53.1*	-4.4	61.0*	1.2	42.1	72.6*	86.6	Aptamer quench=-1.8
CC(=O)O[C@@H]1/C=C/[C@](C)(O)C[C@@H](C)C/C=C/[C@H]2[C@H](O)[C@@](C)(O)[C@@H](C)[C@H]3[C@H](Cc4ccccc4)NC(=O)[C@@]312	/	0.0	1.0	-2.5	30.5	/	/
COC(=O)C1=C(c2ccccc2)C[C@@H]2CC[C@H]1N2C(=O)NC1CCCCC1	5.5	1.7	0.0	-1.0	24.0	/	/
N=C(N)c1c(O)n(C2CCCCC2)c(=O)n(C2CCCCC2)c1=O	10.0	-0.3	2.0	53.7*	-5.2	/	/	NTR1 ag conf=35.8
Cn1cccc1/C=C1\C(=O)NC(=O)N(Cc2ccccc2)C1=O	23.9	2.5	2.0	1.6	3.4	/	/
CC1OC(OC2C=C3CCC4C(CCC5(C)C(c6ccc(=O)oc6)CCC45O)C3(C)CC2)C(O)C(OC2OC(CO)C(O)C(O)C2O)C1O (stereo not given)	-7.0	/	/	/	/	/	/
O=C(c1ccccc1)C(Cc1ccccc1)N1CCOCC1 (stereo not given)	-4.8	/	/	/	/	/	/
O=C1NC(=S)SC1=Cc1ccc(N(CCCl)CCCl)cc1	-65.5	/	/	/	/	/	/
